# Where “and” joins values, the source holds several entries; their conditions need not be identical. Identical values can stand only once. Where a structure was tested more than once in an assay, its records may differ in their call. Calls of active or inactive are those of the source. How the source made its calls: active means hit-call score of the fitted dose curve at least 0.9, where 1 is the maximum; inactive means score below 0.9.
# Assays:
# Settings in all cases: primary human HUVEC with PBMC; actives raise or lower the signal
# [1] = read-out: Interleukin-1 alpha (IL1a), IL1A (gene 3552); experiment: BSK_LPS_IL1a: BioMAP Diversity Plus: LPS Assay for Interleukin-1 alpha (IL1a) Biomarker Activity (AID 2283080)
# How it was run: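 Human umbilical vein endothelial cells co-cultured with PBMC and stimulated with LPS; IL-1a measured by ELISA 24 h after dosing. Bidirectional fitting against DMSO; cytotoxicity checked by SRB staining in parallel cultures.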
# [2] = read-out: Monocyte Chemoattractant Protein-1 (MCP1), CCL2 (gene 6347); experiment: BSK_LPS_MCP1: BioMAP Diversity Plus: LPS Assay for Monocyte Chemoattractant Protein-1 (MCP1) Biomarker Activity (AID 2283081);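 on AC50: secreted MCP-1 protein quantified by ELISA in culture supernatant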
# How it was run: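 Human umbilical vein endothelial cells co-cultured with PBMC, LPS-stimulated; secreted MCP-1 measured by ELISA 24 h after compound addition. Bidirectional curve fitting against DMSO baseline; SRB total-protein staining in parallel cultures for cytotoxicity.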
# [3] = BSK_LPS_PGE2: BioMAP Diversity Plus: LPS Assay for Prostaglandin E2 (PGE2) Biomarker Activity (AID 2283082);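 on AC50: secreted prostaglandin E2 measured by ELISA in LPS-stimulated co-culture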
# How it was run: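 HUVEC plus human PBMC co-culture stimulated with LPS; secreted PGE2 quantified by ELISA 24 h after chemical dosing. Activity fitted bidirectionally against DMSO baseline; parallel SRB staining (0.1% SRB after 10% TCA fixation, 560 nm) flags overt cytotoxicity.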
# [4] = read-out: Macrophage colony-stimulating factor (MCSF), CSF1 (gene 1435); experiment: BSK_LPS_MCSF: BioMAP Diversity Plus: LPS Assay for Macrophage colony-stimulating factor (MCSF) Biomarker Activity (AID 2283083)
# How it was run: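 HUVEC–PBMC co-culture, M-CSF measured by ELISA 24 h after chemical dosing. Fitted in both directions relative to DMSO as negative control; overt cytotoxicity assessed by SRB total-protein staining in parallel cultures.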
# [5] = read-out: Tissue Factor, F3 (gene 2152); experiment: BSK_LPS_TissueFactor: BioMAP Diversity Plus: LPS Assay for Tissue Factor Biomarker Activity (AID 2283084)
# How it was run: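 Human umbilical vein endothelial cells co-cultured with PBMC were dosed with compound. Cell-surface CD142 was measured by ELISA 24 h later. Activity was fitted bidirectionally against DMSO, with SRB total-protein staining in parallel cultures for cytotoxicity.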
# [6] = read-out: Vascular cell adhesion molecule 1 (VCAM1), VCAM1 (gene 7412); experiment: BSK_LPS_VCAM1: BioMAP Diversity Plus: LPS Assay for Vascular cell adhesion molecule 1 (VCAM1) Biomarker Activity (AID 2283086)
# How it was run: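 Human umbilical vein endothelial cells co-cultured with PBMC and stimulated with LPS; VCAM-1 measured by ELISA 24 h after dosing. Bidirectional curve fitting against DMSO baseline; cytotoxicity tracked in parallel by SRB total-protein staining.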
# [7] = read-out: CD40, CD40 (gene 958); experiment: BSK_SAg_CD40: BioMAP Diversity Plus: SAg Assay for CD40 Biomarker Activity (AID 2283088)
# How it was run: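 HUVEC plus PBMC co-culture, superantigen-activated, with CD40 read by ELISA 24 h after dosing. Curves fitted in both directions against DMSO. Overt cytotoxicity checked by parallel SRB total-protein staining.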
# [8] = read-out: CD69, CD69 (gene 969); experiment: BSK_SAg_CD69: BioMAP Diversity Plus: SAg Assay for CD69 Biomarker Activity (AID 2283089);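 on AC50: cell surface CD69 protein quantified by ELISA with fluorescence detection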
# How it was run: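 Values derive from bidirectional fitting relative to DMSO vehicle. Cells: umbilical vein endothelium plus peripheral blood mononuclear cells, treated 24 h before fluorescent ELISA for CD69.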
# [9] = read-out: Tumor necrosis factor (Homo sapiens) (UniProt P01375); experiment: BSK_LPS_TNFa: BioMAP Diversity Plus: LPS Assay for Tumour Necrosis Factor alpha (TNFa) Biomarker Activity (AID 2283085);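 on AC50: TNFa protein level quantified by ELISA in the co-culture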
# How it was run: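 Human umbilical vein endothelial cells co-cultured with PBMC and stimulated with LPS. TNFa was measured by ELISA 24 h after chemical dosing, fitted bidirectionally relative to DMSO.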
# [10] = read-out: CD38, CD38 (gene 952); experiment: BSK_SAg_CD38: BioMAP Diversity Plus: SAg Assay for CD38 Biomarker Activity (AID 2283087)
# How it was run: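 Human HUVEC plus PBMC co-culture stimulated with superantigen; CD38 measured by ELISA 24 h after chemical dosing. Fluorescence read-out, bidirectional fit against DMSO; cytotoxicity tracked in parallel by SRB and Alamar Blue.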
# Tumor necrosis factor (Homo sapiens), sequence (P01375 whole entry, looked up): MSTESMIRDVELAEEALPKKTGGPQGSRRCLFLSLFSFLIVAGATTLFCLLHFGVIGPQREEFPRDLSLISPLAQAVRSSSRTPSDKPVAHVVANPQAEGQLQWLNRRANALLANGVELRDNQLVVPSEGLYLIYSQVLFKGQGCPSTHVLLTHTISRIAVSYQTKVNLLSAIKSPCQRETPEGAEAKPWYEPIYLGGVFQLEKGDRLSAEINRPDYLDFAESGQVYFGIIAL
smiles,measurement,setting,value
[2H]C1([2H])[n+]2ccccc2-c2cccc[n+]2C1([2H])[2H],outcome,[1],inactive
same,outcome,[2],inactive
same,outcome,[3],inactive
same,outcome,[4],inactive
same,outcome,[5],inactive
same,outcome,[6],inactive
same,outcome,[7],inactive
same,outcome,[8],inactive
COC(=O)c1ccccc1S(=O)(=O)NC(=O)Nc1nc(C)nc(OC)n1,outcome,[1],inactive
same,outcome,[2],inactive
same,outcome,[3],inactive
same,outcome,[4],inactive
same,outcome,[5],inactive
same,outcome,[6],inactive
same,outcome,[7],inactive
same,outcome,[8],inactive
O=[N+]([O-])c1c(Cl)c(Cl)c(Cl)c(Cl)c1Cl,outcome,[1],inactive
same,outcome,[2],inactive
same,outcome,[3],inactive
same,AC50,[4],22.4 µM (active)
same,outcome,[5],inactive
same,AC50,[9],25.9 µM (active)
same,AC50,[6],25.5 µM (active)
same,outcome,[7],inactive
same,outcome,[8],inactive
Cc1cc(C)nc(NC(=O)NS(=O)(=O)c2ccccc2C(=O)OC2COC2)n1,outcome,[1],inactive
same,outcome,[2],inactive
same,outcome,[3],inactive
same,AC50,[4],0.331 µM (active)
same,outcome,[5],inactive
same,outcome,[6],inactive
same,outcome,[7],inactive
same,outcome,[8],inactive
CCCN(CCOc1c(Cl)cc(Cl)cc1Cl)C(=O)n1ccnc1,outcome,[1],inactive
same,outcome,[2],inactive
same,AC50,[3],0.42 µM (active)
same,AC50,[4],20 µM (active)
same,outcome,[5],inactive
same,AC50,[9],0.875 µM (active)
same,outcome,[6],inactive
same,AC50,[7],27.8 µM (active)
same,AC50,[8],14.9 µM (active)
CCOc1nc(NC)nc(NC(=O)NS(=O)(=O)c2ccccc2C(=O)OC)n1,outcome,[2],inactive
same,outcome,[3],inactive
same,outcome,[4],inactive
same,outcome,[5],inactive
same,outcome,[9],inactive
same,outcome,[6],inactive
same,outcome,[7],inactive
same,outcome,[8],inactive
CCOCN(C(=O)CCl)c1c(C)cccc1CC,outcome,[1],inactive
same,AC50,[2],31.2 µM (active)
same,outcome,[3],inactive
same,AC50,[4],23.9 µM (active)
same,outcome,[5],inactive
same,AC50,[6],20 µM (active)
same,outcome,[7],inactive
same,AC50,[8],11.8 µM (active)
CCc1ccc(C(=O)NN(C(=O)c2cc(C)cc(C)c2)C(C)(C)C)cc1,outcome,[2],inactive
same,AC50,[3],20 µM (active)
same,outcome,[4],inactive
same,outcome,[5],inactive
same,AC50,[9],14.2 µM (active)
same,outcome,[6],inactive
same,AC50,[10],30.6 µM (active)
same,outcome,[7],inactive
same,AC50,[8],13.5 µM (active)
CC(C)(C)C(O)C(Oc1ccc(Cl)cc1)n1cncn1 (stereo not given),outcome,[2],inactive
same,AC50,[3],3.1 µM (active)
same,outcome,[3],inactive
same,AC50,[4],20 µM (active)
same,outcome,[4],inactive
same,outcome,[5],inactive
same,outcome,[6],inactive
same,AC50,[7],8.99 µM (active)
same,outcome,[7],inactive
same,outcome,[8],inactive
CC1(c2ccc(Oc3ccccc3)cc2)OC(=O)N(Nc2ccccc2)C1=O (stereo not given),AC50,[2],29.5 µM (active)
same,AC50,[3],6.92 µM (active)
same,AC50,[4],20 µM (active)
same,AC50,[5],28.4 µM (active)
same,outcome,[9],inactive
same,AC50,[6],20 µM (active)
same,AC50,[7],15.8 µM (active)
same,AC50,[8],20 µM (active)
CC(C)(C)C(O)/C(=C\c1ccc(Cl)cc1Cl)n1cncn1 (stereo not given),AC50,[1],33.2 µM (active)
same,AC50,[2],30.5 µM (active)
same,AC50,[3],0.994 µM (active)
same,AC50,[4],20.6 µM (active)
same,outcome,[5],inactive
same,AC50,[6],27.6 µM (active)
same,AC50,[7],25.6 µM (active)
same,AC50,[8],15.8 µM (active)
C[C@H]1[C@H](c2ccc(Cl)cc2)SC(=O)N1C(=O)NC1CCCCC1,AC50,[2],20.1 µM (active)
same,outcome,[3],inactive
same,AC50,[4],14.6 µM (active)
same,outcome,[5],inactive
same,outcome,[9],inactive
same,AC50,[6],12.5 µM (active)
same,AC50,[7],15.4 µM (active)
same,AC50,[8],13.5 µM (active)
O=C(O)C(F)(F)C(F)(F)C(F)(F)C(F)(F)C(F)(F)C(F)(F)C(F)(F)F,outcome,[2],inactive
same,AC50,[3],35.5 µM (active) and 27.5 µM (active)
same,outcome,[3],inactive
same,outcome,[4],inactive
same,outcome,[5],inactive
same,outcome,[6],inactive
same,outcome,[7],inactive
same,outcome,[8],inactive
CC(C)N(C(=O)COc1nnc(C(F)(F)F)s1)c1ccc(F)cc1,outcome,[2],inactive
same,outcome,[3],inactive
same,outcome,[4],inactive
same,outcome,[5],inactive
same,AC50,[9],12.6 µM (active)
same,outcome,[6],inactive
same,outcome,[7],inactive
same,outcome,[8],inactive
COc1nn(CSP(=S)(OC)OC)c(=O)s1,outcome,[2],inactive
same,AC50,[3],12.6 µM (active)
same,outcome,[4],inactive
same,outcome,[5],inactive
same,outcome,[9],inactive
same,outcome,[6],inactive
same,outcome,[7],inactive
same,outcome,[8],inactive
OCCOc1ccccc1,outcome,[2],inactive
same,outcome,[3],inactive
same,outcome,[4],inactive
same,outcome,[5],inactive
same,outcome,[9],inactive
same,outcome,[6],inactive
same,outcome,[7],inactive
same,outcome,[8],inactive
CNC(=O)Oc1cccc(N=CN(C)C)c1,outcome,[1],inactive
same,outcome,[2],inactive
same,outcome,[3],inactive
same,outcome,[4],inactive
same,AC50,[5],26.5 µM (active)
same,outcome,[9],inactive
same,AC50,[6],17.4 µM (active)
same,AC50,[10],33 µM (active)
same,AC50,[7],34.6 µM (active)
same,outcome,[8],inactive
O=S1OCC2C(CO1)C1(Cl)C(Cl)=C(Cl)C2(Cl)C1(Cl)Cl (stereo not given),AC50,[1],16.3 µM (active)
same,AC50,[2],34.9 µM (active)
same,outcome,[3],inactive
same,AC50,[4],30.2 µM (active)
same,AC50,[5],31.2 µM (active)
same,AC50,[6],18.3 µM (active)
same,AC50,[10],28.3 µM (active)
same,AC50,[7],16.3 µM (active)
same,AC50,[8],26.9 µM (active)
CCS(=O)(=O)c1cccnc1S(=O)(=O)NC(=O)Nc1nc(OC)cc(OC)n1,outcome,[2],inactive
same,AC50,[3],2.31 µM (active)
same,outcome,[4],inactive
same,outcome,[5],inactive
same,AC50,[9],1.75 µM (active)
same,outcome,[6],inactive
same,outcome,[7],inactive
same,outcome,[8],inactive
C#CCN1C(=O)COc2cc(F)c(N3C(=O)C4=C(CCCC4)C3=O)cc21,outcome,[1],inactive
same,outcome,[2],inactive
same,outcome,[3],inactive
same,outcome,[4],inactive
same,outcome,[5],inactive
same,outcome,[9],inactive
same,outcome,[6],inactive
same,AC50,[10],14.2 µM (active)
same,outcome,[7],inactive
same,outcome,[8],inactive
Oc1cc(Cl)ccc1Oc1ccc(Cl)cc1Cl,AC50,[2],19.9 µM (active) [middle of 4 runs]
same,AC50,[3],6.07 µM (active) [middle of 4 runs]
same,AC50,[4],18.7 µM (active) [middle of 4 runs]
same,AC50,[5],28.1 µM (active) and 14.7 µM (active) and 30.3 µM (active)
same,AC50,[9],31.2 µM (active) [middle of 4 runs]
same,AC50,[6],25.8 µM (active) [middle of 4 runs]
same,AC50,[7],12.9 µM (active) [middle of 4 runs]
same,AC50,[8],13.5 µM (active) and 14.7 µM (active) and 14.4 µM (active)
O=[N+]([O-])/N=C1\NCCN1Cc1ccc(Cl)nc1,outcome,[1],inactive
same,outcome,[2],inactive
same,outcome,[3],inactive
same,outcome,[4],inactive
same,outcome,[5],inactive
same,outcome,[6],inactive
same,outcome,[7],inactive
same,outcome,[8],inactive
Clc1ccccc1-c1nnc(-c2ccccc2Cl)nn1,outcome,[1],inactive
same,outcome,[2],inactive
same,outcome,[3],inactive
same,outcome,[4],inactive
same,outcome,[5],inactive
same,outcome,[6],inactive
same,outcome,[7],inactive
same,outcome,[8],inactive
N#Cc1c(Cl)c(Cl)c(Cl)c(C#N)c1Cl,AC50,[2],1.16 µM (active)
same,AC50,[3],0.148 µM (active)
same,AC50,[4],0.924 µM (active)
same,AC50,[5],0.332 µM (active)
same,AC50,[9],0.134 µM (active)
same,AC50,[6],0.773 µM (active)
same,AC50,[7],0.459 µM (active)
same,AC50,[8],1.35 µM (active)
O=C1c2ccccc2C(=O)N1SC(Cl)(Cl)Cl,outcome,[2],inactive
same,outcome,[3],inactive
same,outcome,[4],inactive
same,outcome,[5],inactive
same,AC50,[9],32 µM (active)
same,outcome,[6],inactive
same,outcome,[7],inactive
same,outcome,[8],inactive

# From PubChem BioAssay (EPA / NIEHS)
